Screening results: PubChem, SRMLSC
Spn PMK inh = S. pneumoniae PMK inhibitors, primary screen, biochemical, mevalonate pathway, pilot trial included. phosphomevalonate kinase (Streptococcus pneumoniae D39). purified PMK, PK/LDH-coupled NADH absorbance 340 nm. inhibition, % at 10 µM. hit rate 0.49% among 65,000. AID 539, 2006;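 active means top-ranked compounds by inhibition in the single 10 µM screen, taking a fixed number of the strongest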;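 further: 0% = full reaction with DMSO carrier and 100% = background rate without enzyme reaction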
Fluor 339 460 = intrinsic fluorescence of library compounds, ex339/em460 – biochemical, MLSMR library, data from DPM-DC assay, artefact control, profiling panel; hit rate 5.5% among 65,000; AID 709, 2007; fluorescence fold increase at 10 µM; compound autofluorescence, ex339/em460 nm, NADH buffer; hits give high values; 1 = no-compound wells, NADH background;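 active means at 10 µM, mean starting fluorescence two-fold or more over control wells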;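 further: signal is the first read of a kinetic run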
NADH coupling = inhibitors of PK/LDH coupling enzymes, profiling panel, artefact control, biochemical, MLSMR library; hit rate 0.02% among 65,000; AID 774, 2007; coupled PK/LDH NADH assays, four targets; IC50, µM (titrated, usually from 10 µM), for the others: top-dose inhibition;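 active means single-dose screening hits from any of four coupled enzyme assays that gave an IC50 when retested across doses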;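 further: the DPM-DC format reads NADH fluorescence rather than 340 nm absorbance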
Spn DPM-DC inh = S. pneumoniae DPM-DC inhibitors, primary screen, biochemical, PK/LDH-coupled NADH fluorescence. hit rate 0.49% among 65,000. purified DPM-DC. calls only at 10 µM;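 active means the 320 compounds with the highest percent inhibition in the single-dose primary screen, excluding strongly autofluorescent ones, cut at about 32% in these data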;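 further: kinetic rate of NADH fluorescence loss reporting ADP formed by the decarboxylase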
Abs 340nm = compound light absorbance at 340 nm, profiling panel, artefact control, biochemical, MLSMR library, data from PS, PMK, MK assays; compound absorbance at 340 nm, fold over control; 65,000 tested, under 10 active; fold change at 10 µM;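 active means at 10 µM dose, initial 340 nm absorbance at least 2 fold that of control wells; inactive means change under 2 fold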;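 further: initial absorbance extrapolated from kinetic A340 decline of NADH oxidation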
Spn MK inh = S. pneumoniae MK inhibitors, primary screen, biochemical, PK/LDH-coupled NADH absorbance; mevalonate kinase [Streptococcus pneumoniae D39]; purified MK, PK/LDH-coupled NADH absorbance 340 nm; inhibition, % at 10 µM; hit rate 0.48% among 65,000;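 active means ranked among the strongest by inhibition in the single 10 µM screen, a fixed top-ranked set picked for dose follow-up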
* hit, by the source's call; i = inactive; nt = no result given; + = active, no number. In the library only some 6.3% were active in any assay of this set; here they are far more common.

SMILES | Spn PMK inh | Fluor 339 460 | NADH coupling | Spn DPM-DC inh | Abs 340nm | Spn MK inh
CCOc1cc(CN2CCN(c3ccc(C(C)=O)cc3)CC2)ccc1OC | 0.0 | 1.1 | 15.0% | i | 1.17 | 44.0*
Cc1cc(=O)oc2cc(OC(C)C)ccc12 | 3.0 | 2.13* | 5.0% | nt | 1.09 | 6.0
CCCC(=O)Nc1ccc2c(c1)C(=O)N(CCC(=O)O)C2=O | 8.0 | 3.77* | 9.0% | nt | 1.06 | 10.0
Cc1c(C(=O)N2CC(C)OC(C)C2)oc2ccccc12 (configuration not stated) | 0.0 | 1.04 | 3.0% | i | 1.03 | 8.0
Cc1cccn2c(=O)c(C=NCc3ccco3)c(Nc3ccc(Cl)cc3)nc12 | 10.0 | 1.02 | 3.0% | i | 1.07 | 0.0
CSCC[C@@H](C(=O)O)N1Cc2ccccc2C1=O | 5.0 | 1.12 | 13.0% | i | 1.04 | 35.0
CCOC(=O)CCc1c(C)c2ccc(OCc3nn[nH]n3)cc2oc1=O | 11.0 | 3.78* | 6.0% | nt | 1.13 | 0.0
CC1CCCN(C(=O)c2cc3c(-c4ccc(Cl)cc4)nn(C)c3s2)C1 (configuration not stated) | 0.0 | 1.04 | 4.0% | i | 1.01 | 2.0
Cn1c(=O)c2nc(NCc3ccccc3)cnc2n(C)c1=O | 14.0 | 3.91* | 13.0% | i | 0.99 | 5.0
COc1ccc(-c2cc(C(F)(F)F)nc(SCCC(=O)N3CCN4CCCC4C3)n2)cc1 (configuration not stated) | 1.0 | 2.33* | 16.0% | + | 1.11 | 10.0
Cc1c(C)c2cc(Cl)c(O)c(CN(C)C)c2oc1=O | 0.0 | 2.31* | 4.0% | nt | 1.14 | 8.0
CCCCC(=O)Nc1ccc(C(=O)NCC(=O)OC)cc1 | 6.0 | 1.13 | 7.0% | i | 1 | 12.0
CCOc1ccc(OCC(=O)N2CCOCC2)cc1 | 0.0 | 1.08 | 4.0% | i | 1.05 | 11.0
CCOc1ccc2nc(NC(=O)C3CCN(c4cnccn4)CC3)sc2c1 | 11.0 | 2.61* | 10.0% | i | 1.04 | 0.0
O=C(c1ccccc1NS(=O)(=O)c1ccc(Br)s1)N1CCOCC1 | 0.0 | 1.11 | 3.0% | i | 1.07 | 10.0
Fc1ccc(CN2CCSCC2)cc1Br | 2.0 | 1.1 | 1.0% | i | 1.05 | 0.0
COCCN1C=C(C(=O)OC)C(c2cc3c(cc2Br)OCO3)C(C(=O)OC)=C1 | 0.0 | 1.49 | 4.0% | i | 1 | 2.0
CC(C)c1cc(C(=O)Nc2ccc3c(c2)OCO3)no1 | 4.0 | 1.04 | 2.0% | i | 1.04 | 3.0
Cc1noc(C)c1COC(=O)C1(c2cccc(F)c2)CCCC1 | 9.0 | 1.08 | 6.0% | i | 0.97 | 10.0
O=C(CN1C(=O)c2cccc3cccc1c23)Nc1cccnc1 | 6.0 | 2.09* | 13.0% | i | 1.04 | 12.0
Cc1onc(-c2ccccc2)c1C(=O)Nc1ccc2c(C)cc(=O)oc2c1 | 0.0 | 2.22* | 3.0% | nt | 1.13 | 6.0
Clc1ccc(C(c2nnnn2C2CCCC2)N2CCN(Cc3ccncc3)CC2)cc1 (configuration not stated) | 25.0* | 1.08 | 8.0% | i | 1.01 | 0.0
Cc1nc2nc(-c3ccccc3)cn2nc1C | 0.0 | 2.22* | 4.0% | nt | 1.08 | 8.0
O=C(c1cc(-c2cccs2)on1)N1CCCc2ccccc21 | 5.0 | 1.07 | 4.0% | i | 0.99 | 8.0
CCCCNc1nc2c(c(=O)n(C)c(=O)n2C)n1CCC | 26.0* | 1.03 | 10.0% | i | 1.02 | 4.0
CCOc1ncccc1C(=O)Nc1ccc2c(C)cc(=O)oc2c1 | 0.0 | 2.21* | 8.0% | + | 1 | 0.0
O=c1c2ccccc2c(C=NCCO)c(O)n1-c1ccccc1 | 0.0 | 1.17 | 0.0% | i | 1.11 | 0.0
Cc1cc(N)n2nc(-c3ccccc3)cc2n1 | 9.0 | 1.63 | 5.0% | i | 1 | 3.0
